Screens as filed in PubChem BioAssay.
D1 antagonist: blocks dopamine activation of the human D1 receptor | HEK293 TREx D1 cells, calcium flux, dopamine EC80; stronger effect = lower value | activity change, negative = inhibition, % at 10 µM | hit rate 3.2% among 360,000 | AID 504652; in the data active means activity change below about -30%; further: on the % scale 0 is the no-effect control and ±100 the full control effect
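Compound effects on dopamine-evoked calcium signalling were measured in tetracycline-induced HEK293 Trex D1 cells. Dopamine at EC80 followed a 180 s compound pre-read, and fluorescence was tracked kinetically for 180 s more.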
TRHR ag: activates the human TRH receptor | AID 493084 | hit rate 0.18% among 360,000 | activation, % at 2 µM | TRHR cells, calcium flux fluo-8, FDSS agonist mode | P34981; further: 0% is about no effect
Target sequence (P34981 whole entry, looked up): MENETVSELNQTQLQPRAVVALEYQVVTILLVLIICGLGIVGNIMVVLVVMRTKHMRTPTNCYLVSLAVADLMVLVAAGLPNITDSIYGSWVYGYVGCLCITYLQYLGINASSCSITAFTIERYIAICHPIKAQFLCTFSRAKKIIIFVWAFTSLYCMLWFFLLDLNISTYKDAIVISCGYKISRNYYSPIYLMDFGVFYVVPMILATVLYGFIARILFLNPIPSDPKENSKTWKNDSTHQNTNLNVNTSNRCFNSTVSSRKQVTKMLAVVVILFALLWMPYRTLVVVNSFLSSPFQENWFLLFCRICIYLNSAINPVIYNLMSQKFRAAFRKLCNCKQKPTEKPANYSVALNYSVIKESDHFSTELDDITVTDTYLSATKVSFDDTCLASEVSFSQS
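Agonist-mode FDSS calcium read (Ex 480/Em 530, 1 s cycles) in 1536-well TRHR cells with fluo-8 dye, after 10-cycle baseline and 23 nL compound addition; TRH at EC20 (10 nM final) added afterwards for the enhancer phase.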
TRHR enhancer: TRH receptor (human) allosteric enhancement; AID 493056; TRHR cells, fluo-8 calcium fluorescence, EC20 TRH enhancement; P34981; enhancement, % at 2 µM; hit rate 0.66% among 360,000; in the data active means enhancement above about 30%; further: 0% is about no effect
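Enhancer read-out: after compound pinning and an initial kinetic agonist-mode read, an EC20 of TRH (10 nM final) was injected and fluo-8 calcium signal (Ex 480/Em 530) followed at 1 s/cycle for 100 cycles in TRHR-expressing cells.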
D1 ag: activates the human D1 dopamine receptor | P21728 | HEK293 T-REx D1 cells, calcium flux, agonist mode | activation, % at 2 µM | hit rate 1% among 360,000 | AID 504660; further: 0% is about no effect
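Tetracycline-induced HEK293 TREx D1 cells, force-coupled to calcium signalling, were dye-loaded with a no-wash calcium kit. Compound was pin-added after a 10 s baseline. Fluorescence was read kinetically at 1 cycle/s for 180 s, with calcium rises flagged as agonism.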
D1 PAM: enhances dopamine response at the human D1 receptor. HEK293 TREx D1 cells, calcium flux, dopamine EC20 potentiation. potentiation, % at 10 µM. hit rate 0.036% among 360,000. AID 504651; in the data active means potentiation above about 30%; further: 0% is about no effect
An asterisk follows results filed as active; ! = not confirmed by another sample. In the library only some 4.6% were active in any assay of this set; here they are far more common. Unless noted, no stated cut-off is given here; in the data, active means activation above about 30%; inactive means the rest.

COc1ccc(OCc2cc(C(=O)NCc3nc(C)cs3)no2)c(Cl)c1 was read as D1 antagonist -35*, TRHR ag 2, TRHR enhancer 17, D1 ag 17 and D1 PAM 8.
`O=[N+]([O-])c1ccc(P(=O)(Cc2ccccc2)c2ccccc2O)cc1` (stereo unspecified) gave D1 antagonist -34*, TRHR ag -1, TRHR enhancer 4, D1 ag 0 and D1 PAM -6.
`O=C(NCc1ccc(F)cc1)C1CCCN(S(=O)(=O)c2ccc(Br)s2)C1` (stereo unspecified) gave D1 antagonist -3, TRHR ag -1, TRHR enhancer -3, D1 ag -1 and D1 PAM 2.
`O=C(O)CCc1cc(I)c(Oc2ccc(O)c(I)c2)c(I)c1` gave D1 antagonist 0, TRHR ag 2, TRHR enhancer 13, D1 ag 85* and D1 PAM -9.
CCOC(=O)c1c(NC(=O)c2noc3c2CC(C(C)(C)C)CC3)sc2c1CCCC2 (stereo unspecified) was read as D1 antagonist -8, TRHR ag 2, TRHR enhancer 12, D1 ag 2 and D1 PAM 2.
`CCN(CC)C(=O)c1sc2c(c1C)c(=O)n(Cc1ccccc1)c(=O)n2Cc1c(C)cc(C)cc1C` gave D1 antagonist -11, TRHR ag 0, TRHR enhancer -5, D1 ag 2 and D1 PAM 1.
CCOC(=O)/C(C#N)=C/c1cn(CCOc2ccccc2)c2ccccc12 was read as D1 antagonist 6, TRHR ag 1, TRHR enhancer -6, D1 ag 15 and D1 PAM -5.
`CCN1C(=O)/C(=C/C=C2/Sc3ccccc3N2CCO)SC1=S` gave D1 antagonist 7, TRHR ag 8, TRHR enhancer 8, D1 ag 32* and D1 PAM 2.
For COCCn1c(C)cc(O)c(C(c2ccccc2)N2CCN(C)CC2)c1=O (stereo unspecified) the results were D1 antagonist 4, TRHR ag 0, TRHR enhancer 2, D1 ag 0 and D1 PAM 3.
For COc1ccc(C2=NN(C(=O)CSc3nnc(C)c(=O)n3N)C(c3ccco3)C2)cc1 (stereo unspecified) the results were D1 antagonist -80*, TRHR ag -1, TRHR enhancer 4, D1 ag 2 and D1 PAM -5.
For CCOc1ccccc1CNC(=O)C1CCN(Cc2cc3ccccc3n2Cc2ccccc2)CC1 the results were D1 antagonist 10, TRHR ag 1, TRHR enhancer 1, D1 ag 9 and D1 PAM 3.
Cc1ccc(C(=O)CNc2ccccc2)cc1 was read as D1 antagonist -4, TRHR ag -1, TRHR enhancer 0, D1 ag 3 and D1 PAM 1.
For COc1ccccc1-c1nnc(C2CCN(S(=O)(=O)c3ccc(CC(C)C)cc3)CC2)o1 the results were D1 antagonist -12, TRHR ag -1, TRHR enhancer -3, D1 ag 5 and D1 PAM -1.
For Fc1ccc(-n2cc(-c3ccccc3)c3c(=S)nc[nH]c32)cc1 the results were D1 antagonist -41*, TRHR ag 0, TRHR enhancer -19, D1 ag 2 and D1 PAM -14.
For CCN(c1ccccc1)S(=O)(=O)c1cc(C(=O)Nc2ccc(Br)cc2)ccc1F the results were D1 antagonist -37*!, TRHR ag 1, TRHR enhancer -8, D1 ag 7 and D1 PAM -3.
`C=CCNc1ncnc2c1[nH]c1ccccc12` gave D1 antagonist -1, TRHR ag -1, TRHR enhancer 3, D1 ag 7 and D1 PAM -4.
Cc1ccc(NC(=O)NCCN2CCCCC2)cc1 was read as D1 antagonist 3, TRHR ag 0, TRHR enhancer -2, D1 ag 3 and D1 PAM -3.
Cc1ccc(S(=O)(=O)N(C)c2ccc(OCC(=O)OCc3c(C)noc3C)cc2)cc1 was read as D1 antagonist -47*, TRHR ag 0, TRHR enhancer -1, D1 ag 24 and D1 PAM -1.
`COc1ccc(C(OC(=O)c2ccco2)C(=O)NC(C)(C)C)cc1` (stereo unspecified) gave D1 antagonist 6, TRHR ag 2, TRHR enhancer 30, D1 ag -1 and D1 PAM -4.
`CC/C(=N/Nc1ccccc1)c1cnnc(-c2ccccc2)n1` gave D1 antagonist -12, TRHR ag -1, TRHR enhancer 1, D1 ag -3 and D1 PAM -4.
`COC(=O)c1cc(CNC(=O)c2ccc(O)c(Cl)c2)ccc1OC` gave D1 antagonist 7, TRHR ag 1, TRHR enhancer -3, D1 ag 1 and D1 PAM -3.
O=C(O)CNC(=O)c1ccccc1 was read as D1 antagonist -34*, TRHR ag 0, TRHR enhancer -3, D1 ag 3 and D1 PAM 2.
For CSc1ccc(C2NC(=O)CCC2[N+](=O)[O-])cc1 (stereo unspecified) the results were D1 antagonist -33*, TRHR ag 0, TRHR enhancer 3, D1 ag 1 and D1 PAM -2.
NC(=O)C[n+]1cccc2ccccc21 was read as D1 antagonist -4, TRHR ag 12, TRHR enhancer -7, D1 ag 45* and D1 PAM -5.
`O=c1oc2cc(O)ccc2cc1-c1nnc(Nc2ccccc2F)s1` gave D1 antagonist -4, TRHR ag 187*, TRHR enhancer 39*, D1 ag 405* and D1 PAM 16.
For CCOC(=O)c1ccc(-n2nc(C)cc2C)cc1 the results were D1 antagonist 5, TRHR ag -1, TRHR enhancer 0, D1 ag 2 and D1 PAM -6.
For Cc1ccc(C)c(S(=O)(=O)N2CCN(C(=O)c3ccc(OCc4c(C)noc4C)cc3)CC2)c1 the results were D1 antagonist -31*, TRHR ag 0, TRHR enhancer 11, D1 ag 10 and D1 PAM -1.
COC(=O)c1cc(NC(=O)CCc2c(C)nc3cc(-c4ccccc4)nn3c2C)cc(C(=O)OC)c1 was read as D1 antagonist -2, TRHR ag 0, TRHR enhancer 40*, D1 ag 1 and D1 PAM -4.
Screening CCN1C(=O)/C(=C/N2CCc3ccccc32)SC1=S returned D1 antagonist -19, TRHR ag 1, TRHR enhancer 1, D1 ag 2 and D1 PAM 0.
CCCC(=O)Oc1c(Sc2ccc(C)cc2)c(C)nn1-c1ccccc1 was read as D1 antagonist -3, TRHR ag 0, TRHR enhancer -4, D1 ag 4 and D1 PAM -1.
